From PubChem BioAssay AID1220 (Sanford-Burnham Center for Chemical Genomics, 2008)
Out of some 190,000 compounds screened, about 1,300 (0.68%) were called active. No stated cut-off is given here; in the data, active means inhibition above about 50%; inactive means the rest. Shown is part of a subset that was picked to be rich in actives.

Each compound was assayed against Mannose-6-phosphate isomerase (Homo sapiens) (UniProt P34949) (assay: MPI inhibition at elevated mannose 6-phosphate – biochemical, fluorescence intensity, high mannose 6-phosphate, primary screen (AID 1220)). Details: recombinant PMI enzyme, coupled fluorescence intensity; at 20 µM; active compounds read high.
Mannose-6-phosphate isomerase (Homo sapiens), sequence (P34949 whole entry, looked up): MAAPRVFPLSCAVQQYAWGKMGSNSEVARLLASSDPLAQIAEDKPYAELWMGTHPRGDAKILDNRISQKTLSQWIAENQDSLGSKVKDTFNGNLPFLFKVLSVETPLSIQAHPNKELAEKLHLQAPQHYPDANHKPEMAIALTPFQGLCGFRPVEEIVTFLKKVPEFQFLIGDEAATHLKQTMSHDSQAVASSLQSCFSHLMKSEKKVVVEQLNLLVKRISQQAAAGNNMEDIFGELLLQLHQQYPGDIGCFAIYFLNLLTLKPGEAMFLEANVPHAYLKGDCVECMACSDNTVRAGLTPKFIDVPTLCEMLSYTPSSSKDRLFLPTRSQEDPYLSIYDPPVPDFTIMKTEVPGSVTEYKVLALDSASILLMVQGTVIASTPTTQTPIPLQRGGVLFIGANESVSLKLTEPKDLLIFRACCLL

inhibition, inactive:
O=c1c(Cc2ccc(Cl)cc2Cl)c(O)ccn1CCCN1CCOCC1 -5.3%
CCOCCNC(=O)c1ccc2c3c(cccc13)CC2 -8.4%
N#Cc1c(NC(=O)CSc2nnc(-c3ccccc3)o2)sc2c1CCCC2 4.2%
O=C(COC(=O)c1ccncc1)Nc1cc(Cl)c(Cl)cc1Cl 3.3%
N#CC1(c2nc3ccccc3[nH]2)CC1c1ccc2c(c1)OCO2 (stereo not given) 0.1%
COC(=O)N/N=C/c1cc(Cl)c(OCc2ccc(F)cc2)c(OC)c1 -6.1%
CCOc1ccc(Br)cc1S(=O)(=O)Nc1ccccc1N1CCOCC1 -0.7%
COc1ccccc1OCC(=O)Sc1ccc(C)cc1 13%
CCCCn1c2nc3ccccc3nc2c2c(=O)n(CCC)cnc21 7.3%
COc1ccc(Cn2nnc3c(=O)[nH]c(C4CCCN(C(=O)c5ccccc5)C4)nc32)cc1 (stereo not given) -5.4%
O=C(OC1CCN(c2ncc(C(F)(F)F)cc2Cl)CC1)c1ccc(Cl)cc1 7.7%
N#CCC1c2ccccc2CCN1C(=O)Nc1cccc(Cl)c1 (stereo not given) 15.2%
CCN(CC)c1ncnc2sc(C(=O)N3CCN(c4ccccc4)CC3)c(C)c12 6.5%
COc1ccc(Cl)cc1CSc1n[nH]c(C)n1 8.9%
O=C(CC1Nc2ccccc2NC1=O)NCCCN1CCCCCC1 (stereo not given) 0.7%
CC(=O)N1N=C(c2cccc([N+](=O)[O-])c2)OC1c1cccc(Br)c1 (stereo not given) 4.5%
CCOc1ccc(NC(=O)c2ccc(NC(=S)NC3CC3)cc2)cc1 12.4%
Nc1cc(Cl)ccc1Oc1ccc(Cl)cc1 -1.6%
COc1ccc(NC(=O)c2sccc2C)cn1 12.5%
CCOc1cc2[nH]c(=S)n(C3CC3)c(=O)c2cc1OCC 2.9%
COc1ccc(-c2cc(C(=O)Nc3c(C)nn(Cc4ccc(Cl)cc4)c3C)no2)cc1 1.1%
CC1CCCCC1N1CN=C(Nc2nc3ccccc3s2)NC1 (stereo not given) 8.2%
O=C(CSc1n[nH]c(-c2cccs2)n1)NCc1cccs1 0.2%
CCS(=O)(=O)NCCc1cc2cc(C)c(C)cc2[nH]c1=O 0.4%
Cc1nc2ccc(Cl)cc2nc(C)/c1=N\O 32.9%
Cc1cc(Nc2ccccc2)nc(N2CCOCC2)n1 -4.3%
C=C1C(=O)[C@@]23[C@H](O)C[C@@H]4C(C)(C)CC[C@H](O)[C@@]4(C)[C@@H]2CC[C@@H]1[C@H]3O 3.9%
CC(C)CCNC(=O)C(NS(=O)(=O)c1ccc2c(c1)c(=O)n(C)c(=O)n2C)c1ccccc1 (stereo not given) -11.2%
CC1=C(C#N)c2nc(N)c(C#N)c(C)c2/C1=C\c1ccc(-c2ccccc2C(=O)O)o1 10.6%
CCCS(=O)(=O)c1ccc(COC(=O)c2ccc(NC(C)=O)cc2)cc1 -0.1%
CC(=O)N1c2ccccc2NC2=C(C(=O)CCC2)C1c1ccc(F)cc1 (stereo not given) 13.6%
CN(C)NC(=S)Nc1ccc2nc(-c3ccccn3)c(-c3ccccn3)nc2c1 -38.7%
CCOc1cccc(C=Nc2cc(C)cc(C)c2O)c1O 7%
CC1=C(C)C(=O)C(N2CCOCC2)=CC1=O -17.5%
O=C1c2ccccc2C(=O)N1CCN1CCCCC1 2.7%
CCc1cccc(NC(=O)CS(=O)Cc2nc(-c3ccc(C)cc3)oc2C)c1 (stereo not given) 6.8%
CC(C(=O)Nc1ccncc1)(c1ccccc1)c1ccccc1 10.8%
CC(C)Cc1nc2oc3c(N4CCN(CCO)CC4)ncnc3c2c2c1CCCC2 2%
Cc1cc(NC(=O)CSc2nc(-c3ccccc3)nc3c2c(=O)n(C)c(=O)n3C)no1 -6.7%
COc1ccc(NC(=O)c2ccc(NC(=O)C(C)C)cc2)c([N+](=O)[O-])c1 1.6%
CC1(C)Cc2c(ccc3ccccc23)/C(=C/C(=O)N2CCCCC2)N1 -2.6%
COc1ccc(C(=O)NCc2ccc(Cl)c(Cl)c2)cc1OC -0.1%
CC(=O)Nc1ccc(N=Cc2ccc(OCc3ccccc3)cc2)cc1 10.3%
CC/C(CC(=O)C(F)(F)F)=N\NC(=O)/C(C#N)=C/N(C)C -0.8%
CC(C)CC(=O)Nc1ccc2nn(-c3ccccc3)nc2c1 26.4%
COc1cccc(NC(=O)c2ccc(-c3ccccc3[N+](=O)[O-])o2)c1 -0.2%
CCOC(=O)c1nn(-c2ccc(F)cc2)c(C)c1C(C)=O -0.1%
O=C1CCC2=C(CCCC2=O)N1 0.9%
CCOc1ccc(/C=C2\SC(N3CCc4ccccc4C3)=NC2=O)cc1 3.5%
COc1ccccc1NC(=O)CN1CCC(n2c(C)nc3cc(F)ccc32)CC1 -4.8%
CCOC(=O)c1cnc2ccc(OCC)cc2c1NCc1ccccc1 43.5%
O=c1c2ccccc2ncn1Cc1cccc2ccccc12 7.1%
Nc1nc2n(n1)C(=O)CC(c1ccccc1[N+](=O)[O-])N2 (stereo not given) 9.2%
COC(=O)c1sccc1NC(=O)CSc1nnnn1-c1ccccc1F 10.3%
CC(C)=CC(=O)N1CCCc2ccccc21 10.1%
O=C(O)COc1ccc(/C=N/n2cnc3scc(-c4cccs4)c3c2=O)cc1 -8.8%
C/C(=N\NC(=O)Cn1c(-c2ccccn2)nc2ccccc21)c1cccc(O)c1 -16.2%
CCc1nnc(NC(=O)CCC(=O)N2CCN(CCc3ccccc3)CC2)s1 -5.9%
Cc1ccccc1NC(=S)N1CCN(C(=O)c2ccco2)CC1 5.1%
c1ccc(COc2cccc(CNn3cnnc3)c2)cc1 0.5%
CC(=O)OCCN(C)c1cc(SC(C)C)c2nonc2c1[N+](=O)[O-] 24.4%
COCc1nnc(NC(=O)c2ccccc2[N+](=O)[O-])s1 -1.2%
Cc1cccc(-n2nc3c(c2NC(=O)c2ccc(Br)o2)CSC3)c1 -0.5%
CC(C)CC(=O)NC(=S)Nc1ccccn1 -9.5%
CCn1cc(C(=O)O)c(=O)c2cnc(N3CCNCC3)nc21 14.5%
Cc1ccc2nsnc2c1S(=O)(=O)N(Cc1cc2cccc(C)c2[nH]c1=O)CC1CCCO1 (stereo not given) 10.3%
COc1cc(/C=C(\C#N)c2nc3ccccc3s2)ccc1OCC(=O)Nc1ccccc1 -0.3%
CCOC(=O)c1c(-c2ccccc2)csc1NC(=S)NC 14.4%
O=C(c1cnn(-c2ccccc2)c1)c1ccccc1O 10.1%
NNC(=O)COc1cccc2cccnc12 -9.1%
CC(C)(C)C1=CC(=Nc2ccccc2N)C=C(C(C)(C)C)C1=O -7.5%
CCOC(=O)c1cnc(SC2CC(=O)N(c3ccccc3)C2=O)nc1N (stereo not given) 0.1%
O=C(Nc1cccnc1)C1CCCN(S(=O)(=O)c2ccccc2)C1 (stereo not given) -2%
CCC(=O)N1CCc2cc(S(=O)(=O)NC(Cc3ccccc3)C(=O)NC3CCCCC3)ccc21 (stereo not given) -11.2%
COc1ccc(C2SCC(=O)N2c2c(C)n(C)n(-c3ccccc3)c2=O)cc1OC (stereo not given) -1.7%
COc1ccc(CC(=O)NC2CC(C)(C)NC(C)(C)C2)cc1 -9%
Cc1ccc(NC(=S)/C(=C(\[O-])c2ccc(Cl)s2)[n+]2cccc(CO)c2)cc1C 10.4%
O=C(c1ccccc1)c1cc2c(cc1[N+](=O)[O-])OCCO2 10.9%
COc1cccc(NC2=NC3(CCCCC3)N=C(N)N2)c1 -6.8%
Cn1ccnc1C(O)c1ccccc1 (stereo not given) 15.2%

inhibition, active:
CCOc1cc(N2CCOCC2)c(OCC)cc1NC(=O)COC(=O)[C@@H]1CCCN1S(=O)(=O)c1ccccc1F 53%
COc1ccccc1CC(=O)NCC(c1ccco1)N1CCCCC1 (stereo not given) 58.9%
COc1cccc(NCCC(=O)c2cccc([N+](=O)[O-])c2)c1 62.3%
CC1OC(Nc2cccc3ccccc23)C(O)C(O)C1O (stereo not given) 60.5%
N#CC1(C#N)CC(C=O)=C(N)C1(C#N)CC(=O)c1ccc(F)cc1 (stereo not given) 52.8%
Cc1ccc2cn[nH]c2c1N 58.3%
COc1cc(CN2CCN(S(=O)(=O)c3ccc(NC(C)=O)cc3)CC2)cc(OC)c1O 50.8%
CCn1c2ccccc2c2cc(NC(=O)C(=O)N3CCOCC3)ccc21 50.2%
NC(=O)C1=C[C@@H](c2ccc(C(F)(F)F)cc2)C[C@@H](OCc2ccc(CO)cc2)O1 61.6%
CCOc1cc(N2CCOCC2)c(OCC)cc1NC(=O)Cc1ccc(OC)c(OC)c1 53.1%
CCCc1[nH]n(-c2nc3ccccc3s2)c(=O)c1C=NCC1CCCO1 (stereo not given) 51%
O=C(Oc1c(CN2CCOCC2)cc(Cl)c2cccnc12)c1ccccc1 56.3%
CN1c2ccccc2N(C)C1c1c(O)ccc2ccccc12 55.3%
COC1(NS(=O)(=O)c2ccc(Br)cc2)C(C)=CC(=O)C=C1C 55.3%
C=CCc1cccc(/C=N/NC(=O)CNc2cccc3ccccc23)c1O 55.2%
CCCN(CCC)C(=S)NC(=O)c1ccc(Cl)cc1Cl 87.2%
COc1ccc2nc(NC(=O)Nc3cccc4ccccc34)sc2c1 58.6%
N#CC1=C2SCN(Cc3ccccc3)CN2C(=O)CC1c1cccs1 (stereo not given) 67.2%
c1coc(C2=Nc3cccc4cccc(c34)N2)c1 63.6%
COCCNCC1C(Oc2ccc(Cl)cc2)C(=O)N1c1ccccc1C (stereo not given) 50.7%
